Data from PubChem BioAssay AID977607 (Broad Institute, 2014).
Screen size: about 1,500 compounds; about 460 (31%) were called active. About 1% were inconclusive and are not listed.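 The calls were made as follows: active = curve reaches 40% activation over neutral controls at an AC40 no higher than the top valid tested concentration; inconclusive = no clear call, values can overlap the other calls; inactive = signal moving opposite to the expected increase, and the rest.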 Only a sample is shown. Results with a measured potency or affinity are listed apart.

experiment: activators of glucose-dependent insulin secretion, dose response, cell-based, INS-1E, Gaussia luciferase, luminescence, cherry-pick, set 2 (AID 977607); conditions: INS-1E GLuc insulin secretion reporter, 2-3 h, hits give high values; at 35 µM, 100% = signal doubled over neutral wells unless noted;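 also: 0% = median of the plate neutral control wells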

Max activation, inactive:
Cc1nc2ccccc2c2oc(C(=O)N3CCCC(C)C3)cc12 (stereo unspecified) -8.46% [at 11 µM, 100% = signal doubled over neutral wells], COc1ccc(CCNC(=O)Cc2ccc3c(c2)OCO3)cc1OC -22.4% [at 0.42 µM, 100% = signal doubled over neutral wells], CCOC(=O)Cc1csc(NC(=O)c2ccc(OC)c(OC)c2)n1 24.7%, Cc1c(C(=O)N(C)CCc2cnn(C)c2)oc2c(F)cccc12 -14.1% [at 3.8 µM, 100% = signal doubled over neutral wells], CC(=O)Nc1ccc(S(=O)(=O)Nc2ccc3c(c2)n(C)c(=O)n3C)c(C)c1 -23.1%, CCCCn1c(=O)n(C)c(=O)c2c3c(sc21)COC(C)(C)C3 -17% [at 0.015 µM, 100% = signal doubled over neutral wells], O=C(NCc1cccnc1)c1cccc(S(=O)(=O)NCc2ccccc2)c1 -24% [at 0.0016 µM, 100% = signal doubled over neutral wells], COc1ccc(C(=O)Nc2ccccc2C(=O)NCc2cccnc2)cc1OC 42.3% [at 0.42 µM, 100% = signal doubled over neutral wells], c1ccc(CCN2CCN=C2Nc2ccccc2)cc1 -31.5% [at 0.42 µM, 100% = signal doubled over neutral wells], CN(C)C=NC(=O)c1ccc(N2CCN(c3ncc(C(F)(F)F)cc3Cl)CC2)cc1 -20.4% [at 11 µM, 100% = signal doubled over neutral wells], CN(C)c1nc(=NCc2cccs2)ss1 -34.9% [at 11 µM, 100% = signal doubled over neutral wells], CNC(=O)C1CC(=O)N(c2ccc(OCC(=O)Nc3ccccc3)cc2)C1 (stereo unspecified) -14.9% [at 0.135 µM, 100% = signal doubled over neutral wells], CCCc1cc(=O)oc2cc(OCC(=O)NC3CCN(Cc4ccccc4)CC3)ccc12 -23.5%, COc1cc2[nH]c3c(Cl)ncnc3c2cc1OC -29.3% [at 3.8 µM, 100% = signal doubled over neutral wells], O=C(CCc1nc2ccccc2c(=O)[nH]1)NNC(=O)c1cccc(Cl)c1 -14.7% [at 0.015 µM, 100% = signal doubled over neutral wells], CCCn1c(=O)c(C(=O)NCc2ccccc2)c(O)c2ccccc21 -28%, COc1ccnc(N2CCN(c3cccc(C(F)(F)F)c3)CC2)c1C#N 81.3%, CN(C)CCCN(C(=O)c1ccco1)c1nc2c(F)cccc2s1 -22.6% [at 0.015 µM, 100% = signal doubled over neutral wells], CCOc1ccc2ccc(OCC)c(/C=N/n3cnnc3)c2c1 -33.7%, Cc1cc2cc(C#N)c(N3CCOCC3)nc2cc1Cl -10.5% [at 0.015 µM, 100% = signal doubled over neutral wells], O=C1CC(=O)Nc2cc(S(=O)(=O)NCc3cccs3)ccc2N1 -18.8% [at 0.0016 µM, 100% = signal doubled over neutral wells], COc1ccc(CCNc2ccncn2)cc1OC -13.5% [at 0.0016 µM, 100% = signal doubled over neutral wells], COc1ccc(CCNC(=O)C(=O)NN=C2CCCCCCC2)cc1OC -11.7% [at 0.005 µM, 100% = signal doubled over neutral wells], COc1ccc(CCN=C(N)NS(=O)(=O)c2ccc(C)c(C)c2)cc1OC 23.8% [at 0.0016 µM, 100% = signal doubled over neutral wells], COc1ccc(CCN(C)C(=O)CCNS(=O)(=O)c2ccccc2C(F)(F)F)cc1OC -10.8% [at 0.135 µM, 100% = signal doubled over neutral wells], COc1ccc(CCNS(=O)(=O)c2ccc(Cl)s2)cc1OC 28.1%, CCOC(=O)c1c(S(=O)(=O)NCCc2ccc(OC)c(OC)c2)c(C)n(C)c1C -18.5% [at 0.135 µM, 100% = signal doubled over neutral wells], Cc1ccc(NC(=O)[C@@H](Cc2ccccc2)NC(=O)[C@H]2O[C@@H](n3ccc(=O)[nH]c3=O)[C@H](O)[C@@H]2O)cc1C -17.1% [at 0.015 µM, 100% = signal doubled over neutral wells], COc1ccc(NC(=O)C2CCCN2S(=O)(=O)c2ccc3c(c2)CC(C)N3C(C)=O)cc1OC (stereo unspecified) -19.4% [at 0.005 µM, 100% = signal doubled over neutral wells], COc1cccc(NC(=O)CN(C)C(=O)Cn2[nH]c(=O)c3ccccc3c2=O)c1 -27.7% [at 1.2 µM, 100% = signal doubled over neutral wells], COc1cc2c(cc1OC)C(CSc1ccccc1C(=O)O)=NC(C)(C)C2 30.8%, O=C(NCC1(O)CCCCC1)C1CCC(=O)N(Cc2ccccc2F)C1 (stereo unspecified) -16.4%, CCOC(=O)c1sc(NC(C)=O)nc1-c1ccccc1 -16.3% [at 0.046 µM, 100% = signal doubled over neutral wells], CN(C(=O)COC(=O)c1cccs1)c1ccccc1 -16.8% [at 0.0016 µM, 100% = signal doubled over neutral wells], Cc1cc(C(F)F)n2ncc(C(=O)NCc3ccc(F)cc3)c2n1 -18% [at 1.2 µM, 100% = signal doubled over neutral wells], O=C(Nc1cccnc1)c1cnn2c(C(F)F)cc(C3CC3)nc12 30.2% [at 11 µM, 100% = signal doubled over neutral wells]
